About 430 (29%) of roughly 1,500 compounds were called active. Not all results are given here. Potency and affinity values are given separately. Unmarked numbers belong to inactive results. No rule for the calls is given here.
Test: insulin secretion activators without glucose, dose response, counter-screen for glucose-dependent insulin secretion activators, cell-based, INS-1E, Gaussia luciferase, luminescence, cherry-pick (AID 977606);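 also: 0% = median of neutral control wells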
Details: INS-1E Gaussia luciferase insulin secretion, no glucose, 100% = twice neutral-control luminescence; series mostly up to 35 µM; activation: at the top concentration

| SMILES | activation |
| --- | --- |
| CC(=O)NCCNC(=O)CNC(=O)c1ccc(Cl)cc1 | -4.51% |
| C=CCn1cnc2scc(-c3ccc(OC)cc3)c2c1=O | -6.85% |
| COc1cc2c(cc1OC)/C(=C/C(=O)c1ccc(NC(C)=O)cc1)NCC2 | -1.92% |
| COC(=O)c1sc2ccccc2c1NC(=O)c1cccs1 | 5.35% |
| O=C(Nc1nonc1NC(=O)c1cccs1)c1cccs1 | 2.51% |
| CCOc1ncccc1C(=O)Nc1ccc(S(=O)(=O)Nc2nccs2)cc1 | 10.1% |
| O=C(O)c1cccc(N/N=C/c2sc(N3CCOCC3)nc2-c2ccccc2)c1 | 5.36% |
| Cc1ccc(NC(=O)CC2S/C(=N/N=C/c3c[nH]c4ccccc34)NC2=O)cc1 (stereo unspecified) | -5.04% |
| Cc1ccc(CC2S/C(=N/c3ccccn3)NC2=O)cc1 (stereo unspecified) | 2.79% |
| CCc1ccc2c(c1)cc(CN(Cc1ccco1)C(C)=O)c1nnnn12 | -15.1% |
| N#CCc1nn2c(-c3ccccc3)ccnc2c1C#N | -3.25% |
| O=C(OCc1c(-c2ccccc2)ncc2ccccc12)c1cccs1 | 21.3% |
| O=C(NCc1ccco1)c1ccc2c(=O)n(CCC3=CCCCC3)c(=O)[nH]c2c1 | -26.6% |
| Cc1c(CC(=O)O)c(=O)oc2c(C)c(OCc3ccccc3Br)ccc12 | -2.31% |
| N#Cc1c(N)n(C2CCCCC2)c2nc3ccccc3nc12 | 57.7% |
| COc1ccc(-n2c(O)cnc2Nc2nc(C)cc(C)n2)cc1OC | -3.92% |
| CCn1ccc(C(=O)Nc2ccccc2SC)n1 | 1.42% |
| COc1ccc(CNC(=O)COC(=O)c2cc(C)nc3ccccc23)cc1 | -10.3% |
| CCOC(=O)Cn1c(=O)n(Cc2ccc(OC)cc2)c(=O)c2cccnc21 | -7.55% |
| Cc1ccc(NC(=O)[C@@H](Cc2ccccc2)NC(=O)[C@H]2O[C@@H](n3ccc(=O)[nH]c3=O)[C@H](O)[C@@H]2O)cc1C | 23.2% |
| CNc1nc(N)c(C(=O)C(C)(C)C)s1 | -4.21% |
| COCCn1c(=S)[nH]c2sc3c(c2c1=O)CCCC3 | -6.53% [at 11 µM] |

| SMILES | activation |
| --- | --- |
| COc1ccc(OC)c(C2=Nn3c(nnc3-c3ccncc3)SC2)c1 | -10.9% |
| CC(C)Cn1c(=O)n(C)c(=O)c2[nH]cnc21 | -2.64% |
| O=C(NCC1CCCO1)C1CCC(N2C(=O)c3ccccc3C2=O)CC1 (stereo unspecified) | -8.16% |
| CC(C)NC(=O)C1(C)CN(S(C)(=O)=O)CC(=O)N1CCCN1CCOCC1 (stereo unspecified) | 2.72% |
| O=C(CC1SC2=NCCN2C1=O)Nc1ccc(Br)cc1 (stereo unspecified) | -8.59% |
| O=C(NC1CCCC1)C(C1CC1)n1c(-c2ccccn2)nc2ccccc21 (stereo unspecified) | -18.3% |
| COc1ccc(C(O)c2nccc3cc(OC)c(OC)cc23)cc1OC (stereo unspecified) | -5.12% |
| O=C(NN=C1CCCC1)c1cc(-c2ccccc2)n[nH]1 | -20% |
| COc1ccc(/C=N/NC(=O)c2cc(-c3ccc4c(c3)OCO4)n[nH]2)cc1OC | -16.1% |
| Cc1cccc(CN2C(=O)CSc3ccc(C(=O)NC4CC4)cc32)c1 | 0.275% |
| CNc1nc(Sc2ccccc2)cc(C(F)(F)F)n1 | 129% |
| CC(=O)c1cccc(Nc2ncnc3ccc(Br)cc23)c1 | -12.3% |
| CCOC(=O)c1cnc2ccc(Cl)cc2c1Nc1ccc(S(=O)(=O)Nc2ncccn2)cc1 | -1.89% |
| COc1ccc(/C(C)=N/Nc2ccc(C(=O)O)cc2)cc1OC | 13.4% |
| Cc1cc(C(=O)Nc2cccc(O)c2)c(C)o1 | -9.65% |
| Cc1ccnc(NC(=O)Nc2ccc(Br)cc2Cl)c1 | 4.76% |
| COc1ccc(Cl)cc1C(=O)Nc1cccc(-c2ccc3nncn3n2)c1 | -8.31% |
| COc1ccc(CCN(C)C(=O)CCNS(=O)(=O)c2ccccc2C(F)(F)F)cc1OC | 0.4% |
| NNc1nc(-c2ccccc2)c2ccccc2n1 | -5.34% |
| COc1nc(-c2ccccc2)c2cc(C)ccc2n1 | 2.68% |
| NC(=O)c1cc2cc(Cl)ccc2o/c1=N/NC(=O)c1cccs1 | -11.5% |
| COc1ccc(/C=C2/SC(=O)N(NS(=O)(=O)c3ccccc3)C2=S)cc1OC | 8.84% |

| SMILES | activation |
| --- | --- |
| CCc1nc2ccc(C(=O)N(C)CCCN(C)C)cn2c1N(C=O)CCC(C)C | 12.7% |
| CCCc1cc2c(OC)ccc(O)c2c(=O)n1C | 17.8% |
| CC(=O)Nc1ccc(Cl)c(-c2nc3ncccc3o2)c1 | -0.068% |
| CCn1nc(C(=O)Nc2ccc3nc(C)sc3c2)c2ccccc2c1=O | 4.93% |
| CNc1cc(-c2ccc(OC)c(OC)c2)ncn1 | 0.426% |
| CC(C)c1c(C(=O)N/N=C/c2cccc3ccccc23)nnn1-c1nonc1N | -18.9% |
| CC(C)Nc1nc(NC(C)(C)C)nc(Oc2ccc(=O)n(C)n2)n1 | -1.51% |
| COc1cc2c(cc1OC)-c1cc(Nc3ccc(C)cc3)nc(=O)n1CC2 | -11.2% |
| COc1ccc(OC)c(N(CC(=O)NN=C2CCN(C)CC2)S(=O)(=O)c2ccccc2)c1 | 2.12% |
| CCCCC(=O)Nc1ccc(C(=O)NNC(=O)c2ccc(C)c(Br)c2)cc1 | -4.37% |
| COc1ccc(/C=N/n2c(-c3n[nH]c4c3CCC4)n[nH]c2=S)cc1OC | -11.4% |
| COc1ccc(C(=O)NCC(=O)OCC(=O)Nc2sccc2C#N)cc1OC | -1.08% |
| NC(=O)c1ccsc1NC(=O)COC(=O)CNC(=O)c1ccc(Cl)cc1 | -1.84% |
| Cc1cc2oc(=O)cc(CN3CCOCC3)c2c(C)c1Cl | -14.3% |
| c1ccc2c(NCC3CCCO3)nc(N3CCCCC3)nc2c1 (stereo unspecified) | -9.01% |
| COc1cc(C2N(C)CCC3(OCCO3)C2(C)C)cc(OC)c1OC (stereo unspecified) | -3.95% |
| CCOc1ccc2oc(C(=O)N(C)CCc3ccc(OC)c(OC)c3)c(C)c2c1 | 11% |
| COc1ccc(-c2cc3nc4ccccc4n3c(N)c2C#N)cc1 | 0.43% |
| O=C(NCCCNc1ccnc2cc(Cl)ccc12)c1ccccc1F | 15.9% |
| COc1ccc(C(=O)Cc2cc3cccc(OC)c3oc2=O)cc1 | -13.9% |
| COc1cccc(NC(=O)CN(C)C(=O)Cn2[nH]c(=O)c3ccccc3c2=O)c1 | 7.36% |
| CCn1c(=O)[nH]c(=O)c2c(N)c(C(=O)c3cc(F)ccc3F)sc21 | -0.669% |
